The sample as a whole holds a higher share of hits than the screen did.
Anesthetic bind = qHTS Assay for Identification of Novel General Anesthetics; Ferritin light chain (Equus caballus), P02791; apoferritin/1-aminoanthracene competitive binding, fluorescence; AID 485281, 2010; hit rate 0.074% among 350,000; Potency, µM (top dose mostly 77.5 µM), inactives show at the top dose activity change, negative = displacement, actives largely listed as inhibitors; also: potency is read from the fitted curve at half-maximal effect; % is scaled to controls: 0 for no effect and ±100 for the full control effect; nearly all actives have a fitted effect of over 20% in size
Target sequence (P02791 2-175 limits assumed): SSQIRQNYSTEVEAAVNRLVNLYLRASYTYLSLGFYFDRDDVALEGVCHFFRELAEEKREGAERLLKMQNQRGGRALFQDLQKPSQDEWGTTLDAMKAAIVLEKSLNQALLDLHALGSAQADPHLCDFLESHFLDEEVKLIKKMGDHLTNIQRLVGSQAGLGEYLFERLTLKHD
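Steps: apoferritin (10 uM) was premixed with half-saturated 1-AMA in PBS, compounds were pin-transferred, plates stood 10 min at room temperature, fluorescence was read at 380/535 nm, and curves were fitted with a Hill equation.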
a7 integrin act = qHTS for Activators of Integrin-Mediated Alleviation for Muscular Dystrophy. Potency, µM (highest dose often 38.3 µM), for inactives: top-dose activation, usual class: activators. AID 624291, 2012. hit rate 0.064% among 350,000. alpha7betagal myoblasts, beta-gal FDG fluorescence, 48 h;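 also: potency is read from the fitted curve at half-maximal effect; 100% = response of the positive control SU9516; nearly all actives have a fitted effect of over 60% in size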
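alpha7betagal+/- myoblasts (passage 13, 250/well) treated 48 h at 37C with compounds at 1:260 dilution of DMSO stock. Lysed, then beta-galactosidase activity read as FDG fluorescence (ex 480/em 540) after 30 min, with pre-read for autofluorescence.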
ClpP mod = qHTS Assay for Activators of ClpP | purified B. subtilis ClpP, FRET peptide cleavage, 20 min | hit rate 1.9% among 340,000 | Potency, µM (highest dose often 57.5 µM), for inactives: at the top dose activity change, negative = active; active = well fitted falling curve with a large enough effect; inconclusive = small, poorly fitted or top-dose-only effect; inactive = no such curve, though single readings can be large or run the other way; also: potency is read from the fitted curve at half-maximal effect; the source files actives as falling curves though it sought activators and does not explain the sign; nearly all actives have a fitted effect of over 65% in size
Target sequence (P80244 whole entry, looked up): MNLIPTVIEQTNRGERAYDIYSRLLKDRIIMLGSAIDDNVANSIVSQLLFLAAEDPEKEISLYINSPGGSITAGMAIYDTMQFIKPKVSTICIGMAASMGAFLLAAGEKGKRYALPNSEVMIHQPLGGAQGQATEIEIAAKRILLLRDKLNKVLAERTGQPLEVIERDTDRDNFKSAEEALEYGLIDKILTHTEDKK
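ClpP 10 microg/mL final, pH 8 Tris/KCl buffer with BSA, glycerol, Tween-20; compound pinned in; FRET-FV substrate; RT 20 min; Ex320/Em430; ΔFRET vs ADEP 5.8 microM, DMSO, no enzyme.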
Glioma ERSR ind = qHTS for Inducers of the Endoplasmic Reticulum Stress Response (ERSR) in Human Glioma: qHTS; AID 602332, 2012; Potency, µM, for inactives: at the highest dose activation, actives largely listed as activators; hit rate 0.02% among 420,000; U87-MG GRP78 promoter luciferase reporter, 16 h; also: potency is read from the fitted curve at half-maximal effect; series mostly up to about 76 µM; % of control where 0% means no effect; nearly all actives have a fitted effect of over 35% in size
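Stably transfected U87-MG human glioma cells carrying a GRP78-based luminescent sensor were seeded at 1000 cells/well, pin-dosed with compounds and incubated 16 h. Luciferase reagent was then added, and end-point luminescence was read after 10 min at room temperature.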
CBFb RUNX1 block = qHTS Assay for Compounds Blocking the Interaction Between CBF-beta and RUNX1 for the Treatment of Acute Myeloid Leukemia; Runt-related transcription factor 1 (Homo sapiens) + Core-binding factor subunit beta …; 230,000 tested, under 10 active; AlphaScreen CBFb-His/RUNX1-biotin binding, biochemical; Potency, µM (highest dose often 59.8 µM), inactives show at the top dose activity, negative = inhibition, actives largely listed as inhibitors; also: % of control where 0% means no effect
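AlphaScreen proximity signal reports loss of binding between His-tagged CBF-beta and biotin-labelled RUNX1, each at 30 nM. Proteins are pre-associated for 20 minutes, compounds added for 15 minutes, then beads for 90 minutes, all at ambient temperature.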
N370S GC mod = qHTS Assay for Inhibitors and Activators of N370S glucocerebrosidase as a Potential Chaperone Treatment of Gaucher Disease. Lysosomal acid glucosylceramidase (Homo sapiens), P04062. N370S GC spleen homogenate, 4MU-glucoside fluorescence. Potency, µM (series often up to 59.4 µM), without a hit: at the highest dose activity change, negative = inhibition, most hits filed as inhibitors. hit rate 0.092% among 330,000. AID 2101, 2009;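 also: potency is read from the fitted curve at half-maximal effect; 0% = full enzyme activity and -100% = no enzyme basal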
Starred values were filed as active, the others as inactive; i = inactive; ? = inconclusive; . = no result shown. Unless noted, calls follow the shape of the dose curve; as a rule, active = well fitted curve in the direction sought with a large enough effect; inconclusive = small, poorly fitted or top-dose-only effect, or another doubt; inactive = no such curve, though single readings can be large; an effect the other way counts as inactive or inconclusive.

SMILES	Anesthetic bind	a7 integrin act	ClpP mod	Glioma ERSR ind	CBFb RUNX1 block	N370S GC mod
Cc1ccc(NCC(O)Cn2cnc3c2c(=O)n(C)c(=O)n3C)cc1 (stereo not drawn)	-7%	11%	28µM*	-3%	0%	8%
Cc1cc(F)ccc1S(=O)(=O)Nc1ccccc1C(=O)Nc1ccccc1N1CCOCC1	-16%	20%	-5%	-10%	1%	.
COc1cccc(Cn2cccc(NC(=O)Nc3cccc(C#N)c3)c2=O)c1	2%	-16%	28µM*	-2%	23%	-19%
C=CCNC(=S)N/N=C/c1ccc(N(CC)Cc2ccccc2)cc1	i	-21%	8.9µM*	-3%	-6%	1%
COc1cccc(Cn2c(=O)n(-c3cc(C)cc(C)c3)c(=O)c3oc4ccccc4c32)c1	-12%	.	35µM*	-1%	.	.
COc1ccccc1-c1nccc(Nc2ccc(F)cc2)n1	.	.	.	0%	.	-9%
CCOc1ccc2[nH]c(=O)c(CN(Cc3ccco3)Cc3nnnn3Cc3ccccc3)cc2c1	-8%	-33%	?	-2%	-5%	25%
COc1ccccc1Oc1ccc(S(=O)(=O)N2CCOCC2)cc1S(=O)(=O)N1CCOCC1	-4%	2%	-9%	1%	-7%	-3%
CN1C(=O)NC(c2ccccc2)C2=C1CN(c1cccc(C(F)(F)F)c1)C2=O (stereo not drawn)	?	15%	40µM*	-6%	4%	-15%
c1ccc(CNc2nc(-c3ccoc3)nc3ccccc23)cc1	.	.	.	5%	.	?
Cc1ccc(CNC(=O)Cn2c(-c3cccs3)cc3cc(Cl)ccc32)cc1	-4%	.	?	-4%	.	.
COc1ccccc1C1CN(Cc2c(C)nc3sccn23)Cc2ccccc2O1 (stereo not drawn)	.	.	.	-2%	.	.
COc1ccc(-c2c(-c3cc(OC)cc(OC)c3)sc3ccc(OC)cc23)cc1	.	15%	18µM*	-5%	.	.
CC(Nc1nc(-c2ccccc2)nc2ccccc12)c1ccccc1 (stereo not drawn)	-19%	-19%	-10%	-1%	14%	5µM*
C#CCOCCOCCOCCNc1nc(N2CCN(C(=O)CCCCCCCCCCNC(=O)[C@H]([C@@H](C)CC)n3cc(CCCCCN)nn3)CC2)nc(N2CCN(C(=O)CCCCCCCCCCNC(=O)[C@@H]([C@H](C)CC)n3cc(CCCCCN)nn3)CC2)n1	.	.	.	.	.	18µM*
Cc1cccc(-n2ccnc2SCC(=O)Nc2nccs2)c1	-8%	1%	2%	0%	-9%	-12%
CCCOc1ccc(-c2nc3ccccc3c(=O)o2)cc1	1%	.	-26%	9%	.	.
COc1cccc(C(=O)N(Cc2ccccc2)Cc2cc3cc4c(cc3[nH]c2=O)OCCO4)c1	-6%	-14%	28µM*	-5%	2%	19%
Nc1cc(C(=O)O)ccc1Nc1ccccc1	5%	11%	10µM*	-4%	-3%	13%
COc1ccc(OCC(=O)OC2CCN(C)CC2)cc1	-2%	0%	16µM*	-3%	7%	10%
COc1cc2nc(N3CCCN(C)CC3)nc(N(C)C)c2cc1OC	.	.	5%	.	.	.
CCOC(=O)c1c(-c2ccccc2)nc2ccccn12	-9%	6%	-10%	-3%	2%	-4%
Cc1nn(-c2ccccc2)c(C)c1CC(=O)NCC1Cc2cc(F)cc(-c3cccnc3)c2O1 (stereo not drawn)	.	.	.	-1%	.	.

Screens as filed in PubChem BioAssay.
